From PubChem BioAssay (NCATS)
Inconclusive results are not listed. Calls of active or inactive are those of the source. The call rests on the fitted dose curve; in most records, active means well fitted curve in the direction sought with a large enough effect; inconclusive means small, poorly fitted or top-dose-only effect, or another doubt; inactive means no such curve, though single readings can be large; an effect the other way counts as inactive or inconclusive.

What was measured:
[1] = target: ATP-dependent 6-phosphofructokinase (Trypanosoma brucei brucei) (UniProt O15648); assay: qHTS Assay to Find Inhibitors of T. brucei phosphofructokinase: hit validation (AID 492961);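 further: luminescence reports ADP formed as PFK phosphorylates fructose-6-phosphate with ATP; on the % scale 0 is the no-effect control and ±100 the full control effect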
ATP-dependent 6-phosphofructokinase (Trypanosoma brucei brucei), sequence (O15648 whole entry, looked up): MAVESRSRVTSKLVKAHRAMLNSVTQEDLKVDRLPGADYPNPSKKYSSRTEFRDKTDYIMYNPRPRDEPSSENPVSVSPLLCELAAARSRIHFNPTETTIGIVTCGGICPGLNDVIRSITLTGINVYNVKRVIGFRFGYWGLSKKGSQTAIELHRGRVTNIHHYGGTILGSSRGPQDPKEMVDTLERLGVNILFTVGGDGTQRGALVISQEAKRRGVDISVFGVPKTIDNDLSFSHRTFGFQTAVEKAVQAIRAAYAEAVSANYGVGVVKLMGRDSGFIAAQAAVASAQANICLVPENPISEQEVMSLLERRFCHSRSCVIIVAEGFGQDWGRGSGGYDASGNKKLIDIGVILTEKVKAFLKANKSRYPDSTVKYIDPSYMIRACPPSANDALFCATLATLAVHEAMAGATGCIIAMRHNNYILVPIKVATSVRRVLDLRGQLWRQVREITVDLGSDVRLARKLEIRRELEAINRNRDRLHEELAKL
Method in brief: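 PFK 1.25 nM, F6P 0.5 mM, ATP 0.1 mM, MgCl2 5 mM, 0.1 M TEA pH 8.0, Tween20 0.01%, BSA 0.1%; 45 min RT. ADP-Glo two-step detection, luminescence. qHTS titration; curve fitting with curve-class categorization.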

[2] = qHTS profiling for inhibitors of Plasmodium falciparum proliferation (AID 504749);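 further: 0% = DMSO vehicle and full inhibition = artemisinin control; nearly all actives have a fitted effect of over 60% in size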; details: P. falciparum in erythrocytes, SYBR Green DNA, 72 h, at 28.7 µM (top of the series)
Method in brief: (§1)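 Fluorescence of SYBR Green-bound parasite DNA, read at 485/535 nm, served as the growth measure. Infected erythrocytes were cultured with compound 72 h; artemisinin (0.29 uM) and DMSO wells defined the normalization range.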

3D7 = assay: as above; details: P. falciparum in erythrocytes, SYBR Green DNA, 72 h; series mostly up to 28.7 µM
Method in brief: as §1

ATS189 = assay: as above; details: P. falciparum in erythrocytes, SYBR Green DNA, 72 h; series mostly up to 28.7 µM
Method in brief: as §1

ATS95 = assay: as above; details: P. falciparum in erythrocytes, SYBR Green DNA, 72 h; series mostly up to 28.7 µM
Method in brief: as §1

C2A = assay: as above; details: P. falciparum in erythrocytes, SYBR Green DNA, 72 h; series mostly up to 28.7 µM
Method in brief: as §1

CP185 = assay: as above; details: P. falciparum in erythrocytes, SYBR Green DNA, 72 h; series mostly up to 28.7 µM
Method in brief: as §1

CP191 = assay: as above; details: P. falciparum in erythrocytes, SYBR Green DNA, 72 h; series mostly up to 28.7 µM
Method in brief: as §1

CP217 = assay: as above; details: P. falciparum in erythrocytes, SYBR Green DNA, 72 h; series mostly up to 28.7 µM
Method in brief: as §1

CP238 = assay: as above; details: P. falciparum in erythrocytes, SYBR Green DNA, 72 h; series mostly up to 28.7 µM
Method in brief: as §1

CP250 = assay: as above; details: P. falciparum in erythrocytes, SYBR Green DNA, 72 h; series mostly up to 28.7 µM
Method in brief: as §1

CP252 = assay: as above; details: P. falciparum in erythrocytes, SYBR Green DNA, 72 h; series mostly up to 28.7 µM
Method in brief: as §1

CP256 = assay: as above; details: P. falciparum in erythrocytes, SYBR Green DNA, 72 h; series mostly up to 28.7 µM
Method in brief: as §1

CP262 = assay: as above; details: P. falciparum in erythrocytes, SYBR Green DNA, 72 h; series mostly up to 28.7 µM
Method in brief: as §1

CP265 = assay: as above; details: P. falciparum in erythrocytes, SYBR Green DNA, 72 h; series mostly up to 28.7 µM
Method in brief: as §1

CP286 = assay: as above; details: P. falciparum in erythrocytes, SYBR Green DNA, 72 h; series mostly up to 28.7 µM
Method in brief: as §1

DFO2036 = assay: as above; details: P. falciparum in erythrocytes, SYBR Green DNA, 72 h; series mostly up to 28.7 µM
Method in brief: as §1

Dd2 = assay: as above; details: P. falciparum in erythrocytes, SYBR Green DNA, 72 h; series mostly up to 28.7 µM
Method in brief: as §1

HB3 = assay: as above; details: P. falciparum in erythrocytes, SYBR Green DNA, 72 h; series mostly up to 28.7 µM
Method in brief: as §1

P94_40 = assay: as above; details: P. falciparum in erythrocytes, SYBR Green DNA, 72 h; series mostly up to 28.7 µM
Method in brief: as §1

CC1=C(c2ccc(NN=C(C#N)C#N)cc2)NNC(=O)C1
inactive: Potency [1] | activity, negative = inhibition ([2]; parasite line A) -7.66% | activity, negative = inhibition ([2]; parasite line B) 20.7% | Potency (3D7) | Potency (ATS189) | Potency (ATS95) | Potency (C2A) | Potency (CP185) | Potency (CP191) | Potency (CP217) | Potency (CP238) | Potency (CP250) | Potency (CP252) | Potency (CP256) | Potency (CP262) | Potency (CP265) | Potency (CP286) | Potency (DFO2036) | Potency (Dd2) | Potency (HB3) | Potency (P94_40)

CC(C)(C)NC[C@H](O)CSc1nc(-c2ccc(C(N)=O)s2)cs1
inactive: Potency [1] | activity, negative = inhibition ([2]; parasite line A) -8.78% | activity, negative = inhibition ([2]; parasite line B) -3.22% | Potency (3D7) | Potency (ATS189) | Potency (ATS95) | Potency (C2A) | Potency (CP185) | Potency (CP191) | Potency (CP217) | Potency (CP238) | Potency (CP250) | Potency (CP252) | Potency (CP256) | Potency (CP262) | Potency (CP265) | Potency (CP286) | Potency (DFO2036) | Potency (Dd2) | Potency (HB3) | Potency (P94_40)

N#C/C(=C1/SCC(c2ccccc2Cl)S1)n1ccnc1 (stereo unspecified)
inactive: Potency [1] | activity, negative = inhibition ([2]; parasite line A) -5.78% | activity, negative = inhibition ([2]; parasite line B) -14.7% | Potency (3D7) | Potency (ATS189) | Potency (C2A) | Potency (CP185) | Potency (CP191) | Potency (CP217) | Potency (CP238) | Potency (CP250) | Potency (CP252) | Potency (CP256) | Potency (CP262) | Potency (CP265) | Potency (CP286) | Potency (DFO2036) | Potency (Dd2) | Potency (HB3) | Potency (P94_40)

Cc1cc2nc3c(=O)[nH]c(=O)nc-3n(CC(O)C(O)C(O)COP(=O)(O)O)c2cc1C (stereo unspecified)
inactive: Potency [1] | activity, negative = inhibition ([2]; parasite line A) -0.201% | activity, negative = inhibition ([2]; parasite line B) 1.68% | Potency (3D7) | Potency (ATS189) | Potency (ATS95) | Potency (C2A) | Potency (CP185) | Potency (CP217) | Potency (CP238) | Potency (CP250) | Potency (CP252) | Potency (CP256) | Potency (CP262) | Potency (CP265) | Potency (CP286) | Potency (DFO2036) | Potency (Dd2) | Potency (HB3) | Potency (P94_40)

C#C[C@]1(O)CC[C@H]2[C@H]3[C@H](CC[C@@]21C)C1=C(CC(=O)CC1)C[C@@H]3C
inactive: Potency [1] | activity, negative = inhibition ([2]; parasite line A) -14.8% | activity, negative = inhibition ([2]; parasite line B) -21.9% | Potency (3D7) | Potency (ATS189) | Potency (ATS95) | Potency (C2A) | Potency (CP185) | Potency (CP191) | Potency (CP217) | Potency (CP238) | Potency (CP250) | Potency (CP252) | Potency (CP256) | Potency (CP262) | Potency (CP265) | Potency (CP286) | Potency (DFO2036) | Potency (Dd2) | Potency (HB3) | Potency (P94_40)

COc1ccc(C(=O)/C(Br)=C/C(=O)O)cc1
inactive: Potency [1] | activity, negative = inhibition ([2]; parasite line A) -21.1% | activity, negative = inhibition ([2]; parasite line B) -8.61% | Potency (ATS189) | Potency (C2A) | Potency (CP185) | Potency (CP238) | Potency (CP250) | Potency (CP252) | Potency (CP256) | Potency (CP262) | Potency (CP265) | Potency (CP286) | Potency (DFO2036) | Potency (Dd2) | Potency (HB3) | Potency (P94_40)

CC1(C)O[C@@H]2C[C@H]3[C@@H]4CCC5=CC(=O)C=C[C@]5(C)[C@H]4C(O)C[C@]3(C)[C@]2(C(=O)CO)O1 (stereo partly specified)
inactive: Potency [1] | activity, negative = inhibition ([2]; parasite line A) -12.4% | activity, negative = inhibition ([2]; parasite line B) -28% | Potency (3D7) | Potency (ATS189) | Potency (ATS95) | Potency (C2A) | Potency (CP185) | Potency (CP191) | Potency (CP217) | Potency (CP238) | Potency (CP250) | Potency (CP252) | Potency (CP256) | Potency (CP262) | Potency (CP265) | Potency (CP286) | Potency (DFO2036) | Potency (HB3) | Potency (P94_40)

C=C(CC[C@@H](C)[C@H]1CCC2[C@]1(C)CC[C@]13C[C@@]14CCC(OC(=O)/C=C/c1ccc(O)c(OC)c1)C(C)(C)[C@@H]4CC[C@@]23C)C(C)C (stereo partly specified)
inactive: Potency [1] | activity, negative = inhibition ([2]; parasite line A) 3.06% | activity, negative = inhibition ([2]; parasite line B) 1.72% | Potency (3D7) | Potency (ATS189) | Potency (ATS95) | Potency (C2A) | Potency (CP185) | Potency (CP191) | Potency (CP217) | Potency (CP238) | Potency (CP250) | Potency (CP252) | Potency (CP256) | Potency (CP262) | Potency (CP265) | Potency (CP286) | Potency (DFO2036) | Potency (Dd2) | Potency (HB3) | Potency (P94_40)
